# Measurements taken from PubChem BioAssay (NCATS).
# Inconclusive results are not listed. A call without a number means that no potency is given here. Activity calls are given as the source filed them. Calls follow the shape of the dose curve; as a rule, active = well fitted curve in the direction sought with a large enough effect; inconclusive = small, poorly fitted or top-dose-only effect, or another doubt; inactive = no such curve, though single readings can be large; an effect the other way counts as inactive or inconclusive.
# Legend:
# [1] = system: Zika virus NS2B-NS3 protease (unlinked complex); assay: Primary screen GU Rhodamine qHTS for Zika virus inhibitors: Unlinked NS2B-NS3 protease assay (AID 1347159); also: nearly all actives have a fitted effect of over 60% in size; also: potency is read from the fitted curve at half-maximal effect
# Method in brief: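 Unlinked NS2B/NS3, 25 nM; Rhod110 peptide, 1.5 microM; compounds, up to 114 microM. Reaction run 15 min at RT in 10 mM Tris-HCl pH 8.0, 0.01% Tween 20; kinetic fluorescence change fitted with a 4-parameter Hill model.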
# [2] = ZIKV-mCherry secondary qHTS for Zika virus inhibitors (AID 1347158); also: top concentration of the series differs between compounds
# Method in brief: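 Read-out is percent infection: mCherry-positive Vero cells (nuclear-proximal intensity >450 RFU, 3 SD above negative controls) counted by high-content imaging of Hoechst-stained, PFA-fixed wells after 48-72 h with ZIKV-mCherry at MOI 1 and compound.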
# [3] = system: Zika virus NS2B-NS3 protease (linked construct); assay: Primary screen NINDS Rhodamine qHTS for Zika virus inhibitors (AID 1347160); also: potency is read from the fitted curve at half-maximal effect; nearly all actives have a fitted effect of over 55% in size
# Method in brief: (§1)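 Single-chain NS2B-NS3 protease, 25 nM, pH 8.0; compounds preincubated 15 min. Activity: Rhodamine110 release from 1.5 microM substrate over 15 min, room temperature, data fitted to 4-parameter Hill.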
# [4] = Confirmatory screen NINDS Rhodamine qHTS for Zika virus inhibitors (AID 1347161); settings: purified enzyme assay, Rhodamine110 substrate fluorescence, 15 min; also: potency is read from the fitted curve at half-maximal effect; nearly all actives have a fitted effect of over 60% in size
# Method in brief: as §1
# [5] = system: Zika virus NS2B-NS3 protease (linked); assay: 384 well plate NINDS AMC confirmatory qHTS for Zika virus inhibitors (AID 1347163); also: potency is read from the fitted curve at half-maximal effect; nearly all actives have a fitted effect of over 50% in size
# Method in brief: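 Enzyme (5, 30 or 60 nM final) first met test compounds for ~15 min. The AMC-tagged peptide Ac-VKTGKR-AMC followed at 30 microM. Fluorescence was then recorded at 25 min and scaled against no-enzyme and no-inhibitor wells.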
# [6] = system: Zika virus NS2B-NS3 protease (linked construct); assay: 384 well plate NINDS Rhodamine confirmatory qHTS for Zika virus inhibitors (AID 1347164); also: potency is read from the fitted curve at half-maximal effect; nearly all actives have a fitted effect of over 65% in size
# Method in brief: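 Cleavage of Ac-LKRR-Rhodamine 110 (10 microM final) by linked protease (final 5, 30 or 60 nM) was followed as fluorescence at 485/538 nm after 25 min, room temperature, dark. Compounds preincubated ~15 min.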
# [7] = Vero cells viability qHTS for Zika virus inhibitors (AID 1347167)
# Method in brief: (§2)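 To flag cytotoxic protease inhibitors, viability is measured by ATP-dependent luminescence (CellTiter Glo) after cells attached overnight receive compound for 24 to 48 hours in DMEM with 4% FBS.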
# [8] = HepG2 cells viability qHTS for Zika virus inhibitors (AID 1347168)
# Method in brief: as §2
# [9] = Tertiary RLuc qRT-PCR qHTS assay for Zika virus inhibitors (AID 1347169); also: top concentration of the series differs between compounds; nearly all actives have a fitted effect of over 55% in size
# Method in brief: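 Inhibition of ZIKV-RLuc replication in Vero cells, read as Renilla luminescence 1-1.5 hrs after live-cell substrate addition, following 48-72 hrs infection at MOI 1-2 in presence of compound.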
compound,measurement,setting,value
O=C1CC(c2ccc([N+](=O)[O-])cc2)=NN1c1ccccc1,Potency,[1],39.8 µM (active)
COc1cc(/C=C/C(=O)O[C@H]2[C@H](OC(=O)/C=C/c3cc(OC)c(O)c(OC)c3)O[C@H](CO[C@@H]3O[C@H](CO)[C@@H](O)[C@H](O)[C@H]3O)[C@@H](O)[C@@H]2O)ccc1O,Potency,[1],inactive
O=C(O)c1cc(O[C@@H]2O[C@H](CO[C@@H]3OC[C@@H](O)[C@H](O)[C@H]3O)[C@@H](O)[C@H](O)[C@H]2O)c2ccccc2c1O,Potency,[1],inactive
CC(C)=CCc1ccc(Oc2c(O)cc(C)cc2CO)c(C(=O)O)c1O,Potency,[1],6.31 µM (active)
CC1OC(OC2C(O)C(C(=O)O)OC(OC3CCC4(C)C(CCC5(C)C4C=CC4=C6CC(C)(C)CC(O)C6(C)CCC45C)C3(C)C)C2OC2OCC(O)C(O)C2O)C(O)C(O)C1O (configuration not stated),Potency,[1],3.55 µM (active)
O=C(c1ccc(NS(=O)(=O)c2cccc3cccnc23)cc1)N1CCN(CC2CC2)CC1,Potency,[1],inactive
Cc1cc(C)c(S(=O)(=O)N(Cc2ccc(-c3cccc(S(C)(=O)=O)c3)cc2)Cc2ccc(C(F)(F)F)o2)c(C)c1,Potency,[1],inactive
CCN[C@@H]1C[C@H](N)[C@@H](O[C@H]2OC(CN)=CC[C@H]2N)[C@H](O)[C@H]1O[C@H]1OC[C@](C)(O)[C@H](NC)[C@H]1O,Potency,[1],inactive
O=C(/C=C/c1c(C(=O)O)[nH]c2cc(Cl)cc(Cl)c12)Nc1ccccc1,outcome,[2],inactive
same,Potency,[1],3.55 µM (active)
same,Potency,[3],3.16 µM (active)
same,Potency,[4],2.48 µM (active)
same,Potency,[5],1.12 µM (active)
same,Potency,[6],8.91 µM (active)
same,outcome,[7],inactive
same,outcome,[8],inactive
same,Potency,[9],inactive
